Nrf2 block – inhibitors of Nrf2 signaling; AID 504444; A549 ARE-Fluc reporter, luciferase luminescence, 18-24 h; 360,000 tested, 2.1% active; Potency, µM (highest dose often 46 µM), most hits filed as inhibitors; note: nearly all actives have a fitted effect of over 60% in size
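In this cell-based qHTS, ARE-driven firefly luciferase in A549 cells reports Nrf2 activity; the luminescent signal after BugLite lysis is the measured value, with a prior CellTiter-Fluor read for cell health.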
Nrf2 ARE act – Nrf2 pathway activation; AREc32 ARE-luciferase reporter (MCF7-derived line), luminescence, 24 h; Potency, µM (doses to about 46.1 µM), usual class: activators; AID 624171; 410,000 tested, 0.31% active; note: nearly all actives have a fitted effect of over 65% in size
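Reporter line AREc32 (ARE-Fluc), seeded overnight in OPTI-MEM with 5% FBS; compound pin-transferred, 24 hr at 37 deg C, 5% CO2; luminescent read-out.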
mIDH1 inhibitor – blocks human mutant IDH1 R132H enzyme | O75874 | IDH1-R132H enzyme, NADPH consumption, diaphorase/resazurin fluorescence | Potency, µM (titrated, usually from 76.6 µM), most hits filed as inhibitors | 390,000 tested, 0.093% active | AID 602179; note: nearly all actives have a fitted effect of over 65% in size
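IDH1-R132H (0.5 ug/mL dispensed) in pH 7.5 Tris buffer was preincubated 30 min with compound, then given a substrate mix of 0.016 mM NADPH and 2 mM alpha-KG for 80 min at room temperature; remaining NADPH was read by diaphorase/resazurin fluorescence.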
LDHA block – blocks human lactate dehydrogenase A; activity change, % (values are at about 110 or 230 µM); 480,000 tested, 0.15% active; purified LDHA, NADH/diaphorase-resazurin fluorescence; active compounds read low; P00338; AID 1347041; in the data active = activity change below about -30%; inconclusive = mostly about -25% to -30%
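Human LDH5 (2 nM) was incubated with 0.06 mM NADH and 0.2 mM pyruvate for 5 min at room temperature in Tris pH 7.4. Remaining NADH was coupled through diaphorase/resazurin, and resorufin fluorescence was read at 0 and 20 min.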
ALOX12 inh – inhibitors of human 12S-lipoxygenase ALOX12. P18054. purified 12hLO, xylenol orange hydroperoxide absorbance. Potency, µM (top dose mostly 108 µM), actives largely listed as inhibitors. 580,000 tested, 1.1% active
Target sequence (P18054 whole entry, looked up): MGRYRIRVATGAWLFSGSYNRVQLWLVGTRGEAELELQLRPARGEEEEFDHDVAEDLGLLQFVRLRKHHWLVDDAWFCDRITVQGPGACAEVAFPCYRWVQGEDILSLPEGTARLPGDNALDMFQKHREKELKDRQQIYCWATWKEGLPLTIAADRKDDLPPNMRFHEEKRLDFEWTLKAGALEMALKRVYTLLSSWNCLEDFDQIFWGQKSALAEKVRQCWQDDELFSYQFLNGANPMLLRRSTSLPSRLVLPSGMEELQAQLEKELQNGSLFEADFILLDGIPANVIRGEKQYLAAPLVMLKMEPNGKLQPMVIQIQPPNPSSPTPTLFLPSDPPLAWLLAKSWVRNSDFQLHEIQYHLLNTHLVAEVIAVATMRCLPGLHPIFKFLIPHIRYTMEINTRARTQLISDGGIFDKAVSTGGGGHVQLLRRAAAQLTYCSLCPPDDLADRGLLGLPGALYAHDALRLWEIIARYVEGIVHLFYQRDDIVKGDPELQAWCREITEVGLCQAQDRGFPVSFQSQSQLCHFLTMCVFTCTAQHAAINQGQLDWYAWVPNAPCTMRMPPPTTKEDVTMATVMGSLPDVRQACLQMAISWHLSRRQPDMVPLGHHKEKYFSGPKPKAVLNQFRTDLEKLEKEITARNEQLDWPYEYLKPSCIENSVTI
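Hydroperoxide product was detected by ferrous iron/xylenol orange as the 573 to 405 nm absorbance ratio. Arachidonic acid at 40 uM (final) was turned over for 30 min at room temperature by 150 nM human 12hLO, pH 7.0 Hepes buffer, after 15 min compound preincubation.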
A549 tox – counter-screen for Nrf2 inhibitors: cytotoxicity in A549 cells | AID 504648 | Potency, µM (series often up to 46 µM), usual class: inhibitors | 390,000 tested, 0.16% active | A549 ARE-Fluc cells, CellTiter-Fluor viability, 18-24 h
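Cytotoxicity counterscreen: CellTiter-Fluor fluorescence was measured in A549 ARE_Fluc cells after 18-24 h of compound exposure in a concentration series. The subsequent BugLite luminescent read reports ARE-luciferase activity.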
Numbers stand for hits; . = inactive; ? = inconclusive; / = no result shown. A selection: hits, their analogues and other compounds. The true share with any hit is near 2.7%. Unless noted, calls come from the whole dose curve; as a rule, active = well fitted curve in the direction sought with a large enough effect; inconclusive = small, poorly fitted or top-dose-only effect, or another doubt; inactive = no such curve, though single readings can be large; an effect the other way counts as inactive or inconclusive.

SMILES	Nrf2 block	Nrf2 ARE act	mIDH1 inhibitor	LDHA block	ALOX12 inh	A549 tox
Oc1ccc(C2(c3ccc(O)cc3)CCCC2)cc1	/	/	/	.	35µM	/
Cc1c(NC(=O)c2cc3cc(Br)ccc3[nH]2)c(=O)n(-c2ccccc2)n1C	/	/	/	.	50.1µM	/
COc1ccc(NC(=O)/C=C/c2ccc(C(C)(C)C)cc2)cc1Cl	/	/	/	.	?	/
Cn1c(SCc2ccccc2)nc2ccsc2c1=O	16µM	13µM	.	.	.	.
OCCCNC(=S)Nc1ccc(Cl)cc1	/	/	/	.	50µM	/
COc1cc(C2c3c(-c4ccccc4O)n[nH]c3C(=O)N2Cc2ccncc2)ccc1O (stereo not drawn)	.	.	.	.	.	.
O=C(CN1CCN(C(=O)CCNS(=O)(=O)c2ccc(F)cc2)CC1)Nc1ccccc1Cl	/	/	/	.	.	/
CCc1cc2c(=O)c(-c3ccc4c(c3)OCCO4)c(C)oc2cc1OS(C)(=O)=O	23µM	.	.	.	.	?
CN(Cc1ccccc1)C(=O)c1nccnc1N	/	/	/	.	.	/
COc1ccc(NC(C)C(=O)N/N=C/c2ccc([N+](=O)[O-])s2)cc1 (stereo not drawn)	21µM	.	.	.	.	?
O=C(CCS(=O)(=O)c1cc2c(cc1Cl)NC(=O)CO2)NCc1ccc(Cl)cc1	.	.	.	.	.	.
O=C(NCC1CCOCC1)c1cc(COc2cccc(C(F)(F)F)c2)on1	23.1µM	.	.	.	.	.
CC1CCC(NC(=O)CCC2CCCO2)CC1 (stereo not drawn)	/	/	/	.	?	/
Cc1oc(-c2ccccc2)nc1CC(=O)N(C)c1ccccc1	/	/	/	.	.	/
Cc1cccc(CSC2=NS(=O)(=O)c3ccccc3N2Cc2ccccc2)c1	/	/	/	.	.	/
Cc1ccc(Cl)cc1N1CCN(C(=O)CN(C)c2nnc(N3CCCC3=O)s2)CC1	/	/	/	.	.	/
CC(Oc1ccc(C(=O)/C=C/c2ccsc2)cc1)C(=O)O (stereo not drawn)	/	/	/	.	?	/
CC(C)CN1CCCC(c2nc3ccc(F)cc3c(=O)[nH]2)C1 (stereo not drawn)	/	/	/	/	.	/
COc1ccc(CNc2ncnc3sccc23)cc1OC	10µM	.	.	.	.	.
CC(C)(C)S(=O)N1Cc2cc(C(=O)O)nc(-c3cccc(-c4cc5ccccc5o4)c3)c2[C@H]1CCO (stereo partly drawn)	/	.	/	-32	?	/
COc1cc2c(cc1OC)-c1cc(NC3CCCCC3)nc(=O)n1CC2	.	.	.	.	25µM	.
Cc1ccnn1CC(=O)N/N=C/c1ccc([N+](=O)[O-])s1	26µM	.	.	.	.	.
O=[N+]([O-])c1cc(Nc2ccccc2)c(/C=N/Nc2ccccc2)c([N+](=O)[O-])c1	/	/	/	.	.	/
Cn1nnnc1Sc1ncnc2scc(-c3ccc(Cl)cc3)c12	?	.	/	.	.	?
COc1ccc(-c2cc3nc(C)n(N)c(=O)c3s2)cc1	6.5µM	.	.	.	.	.
SMILES	Nrf2 block	Nrf2 ARE act	mIDH1 inhibitor	LDHA block	ALOX12 inh	A549 tox
COc1ccc2ccccc2c1C1CC(=O)N2CN(Cc3ccco3)CSC2=C1C#N (stereo not drawn)	.	.	.	.	?	.
O=C1c2ccccc2C(=O)N1SC1CCCCC1	.	.	.	.	16µM	.
CCOc1ccc(CCNC(=O)c2cc3sc(CC)cc3n2C)cc1OCC	18.4µM	.	.	.	.	.
O=C(Nc1ccc(F)cc1F)N1CCN(c2ncccn2)CC1	.	.	.	.	.	.
CCc1nc2ccccc2c(C(=O)OCc2ccccc2)c1C	/	/	/	.	.	/
O=C(c1nc2nc(-c3ccco3)cc(C(F)(F)F)n2n1)N1CCOCC1	/	/	/	.	?	/
COC(=O)C1=C(C)N(Cc2ccc(Br)cc2)C(=S)NC1c1ccc(F)cc1 (stereo not drawn)	/	/	/	/	40µM	/
O=C(CNc1ccc(Br)cc1)Nc1cccc(S(=O)(=O)N2CCCC2)c1	20.6µM	.	.	.	.	?
O=C1N/C(=N/Nc2ccccc2)S/C1=C\c1ccccc1	.	.	.	.	5.6µM	.
CCC(=O)N1CCc2cc(S(=O)(=O)CCC(=O)N3CCN(c4cccc(Cl)c4)CC3)ccc21	23µM	.	.	.	.	.
